# From PubChem BioAssay
# Activity calls are given as the source filed them.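 How the source made its calls, unless noted: active means compound raises insulin release from rat beta cells at 5 mM glucose, no numeric limit stated; inactive means the rest.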
# Tests used:
# [1] = Wnt pathway potentiators raising nuclear beta-catenin – imaging, WNT3A-conditioned medium, mouse C2C12, NPC library, primary screen (AID 1117326; in the data active means nuclear beta-catenin stimulation mostly above about 4.2%, no sharp cut-off; inactive means mostly below about 10%; further: reference of the scale not given here); settings: stronger effect = higher value
# [2] = stimulators of insulin release from INS-1E, primary screen, cell-based, 5 mM glucose, NPC library (AID 1117329); settings: rat INS-1E insulin secretion, at 10 µM, stronger effect = higher value; further: reference of the scale not given here
# [3] = growth inhibition of GSK3B-pretreated HCT116 cells – cell-based, CellTiter-Glo, 0.2 to 20 µM (AID 1117336;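 active means compounds lowering colon cancer cell viability after pretreatment blocking the GSK3B kinase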); settings: HCT116 viability after GSK3B inhibitor, at 20 µM, stronger effect = higher value
# [4] = inhibition of endothelial tube formation, primary screen, imaging, VEGF stimulated, CD31 staining, tube area, NPC library (AID 1117340;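 active means compound that reduces growth-factor-driven endothelial tube area in a mixed cell culture, no cutoff stated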); settings: VEGF-stimulated ADSC/ECFC co-culture, at 10 µM, stronger effect = higher value
# [5] = GLP1 release stimulators, primary, NCI-H716, NPC library (AID 1117341;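 active means compound raises GLP1 secretion from the human gut endocrine cells, with no numeric limit stated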; further: reference of the scale not given here); settings: NCI-H716 cells, at 10 µM, stronger effect = higher value
# [6] = HCT116 colon cancer cell growth inhibition, primary screen, CellTiter-Glo luminescence, NPC library (AID 1117342;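 active means compounds that lower survival of HCT116 colon cancer cells in the luminescence readout, no numeric limit stated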); settings: at 20 µM (top of the series)
# [7] = reduced SW480 viability measured with CellTiter-Glo, NPC library, primary (AID 1117343;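 active means compounds that lower viability of the colon cancer cells in the luminescence readout, with no numeric limit stated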); settings: CellTiter-Glo luminescence; at 20 µM (top of the series)
# [8] = NPC library primary testing for decreased DLD-1 cell viability via CellTiter-Glo (AID 1117346;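 active means compounds that lower survival of DLD-1 colon cancer cells in the luminescence readout, no cutoff given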); settings: DLD-1 viability, CellTiter-Glo luminescence; at 20 µM (top of the series)
Structure (SMILES),nuclear beta-catenin stimulation ([1]; at 10 µM),"nuclear beta-catenin stimulation ([1]; stimulation, at 2 µM) [%]",insulin secretion stimulation [2],viability decrease [3],tube area decrease [4],GLP1 secretion stimulation [5],inhibition of viability [6],viability decrease (inhibition) [7],viability decrease (inhibition) [8]
CC(=O)C1CCOC1=O (stereo unspecified),-0.1% (inactive),1.2,3.7% (inactive),13.5% (inactive),-5% (inactive),2.7% (inactive),16.7% (inactive),1.5% (inactive),1.4% (inactive)
O=c1c(C2CC(c3ccc(-c4ccc(Br)cc4)cc3)Cc3ccccc32)c(O)sc2ccccc12 (stereo unspecified),0% (inactive),-2.4,1.05% (inactive),117% (active),34.2% (inactive),4.8% (inactive),123% (active),157% (active),101% (active)
CN1CCC(O)(c2ccc(F)cc2)C(C(=O)c2ccc(F)cc2)C1 (stereo unspecified),20.8% (inactive),1.6,5% (inactive),-1.23% (inactive),18% (inactive),4.8% (inactive),4.35% (inactive),87% (active),72.8% (active)
C1CCC(NC2CCCCC2)CC1,1.5% (inactive),2,1.3% (inactive),-4.15% (inactive),-1.6% (inactive),0.1% (inactive),7.9% (inactive),-22% (inactive),-4.45% (inactive)
C[C@]12CC[C@H]3[C@@H](CC=C4C[C@@H](O)CC[C@@]43C)[C@@H]1CC[C@@H]2O,2.9% (inactive),-0.3,-1% (inactive),3.75% (inactive),-14.6% (inactive),-6% (inactive),5.2% (inactive),28.6% (inactive),1.05% (inactive)
c1cc2c(c(N3CCNCC3)c1)OCCO2,-1.4% (inactive),0.7,1.8% (inactive),-14.9% (inactive),-9.4% (inactive),-2.6% (inactive),3.6% (inactive),3.4% (active),-7.5% (inactive)
O=c1[nH]c2cc(Cl)ccc2n1C1CCNCC1,9.1% (inactive),19.6,3.8% (inactive),1.8% (inactive),-3.4% (inactive),10.2% (inactive),29.9% (inactive),10.3% (inactive),12.5% (inactive)
CCCN(CCC)C(=O)Cc1c(-c2ccc(Cl)cc2)nc2ccc(Cl)cn12,-2% (inactive),-0.8,11.7% (inactive),10.8% (inactive),-7.3% (inactive),-2.3% (inactive),49.5% (inactive),18% (inactive),27.1% (inactive)
Cc1nnc2n1-c1sc(CCc3ccc(CC(C)C)cc3)cc1C(c1ccccc1Cl)=NC2C (stereo unspecified),-1% (inactive),3.8,4.1% (inactive),110% (active),48.1% (active),20.1% (active),113% (active),134% (active),102% (active)
N[C@@H](Cc1ccc(Oc2cc(I)c(O)c(I)c2)c(I)c1)C(=O)O,0.6% (inactive),-0.5,2.2% (inactive),48.2% (inactive),34.7% (inactive),-3.9% (inactive),39.6% (inactive),36.1% (inactive),-13.1% (inactive)
O=c1ccc2cc(O[C@@H]3O[C@H](CO)[C@H](O)[C@H](O)[C@H]3O)c(O)cc2o1,-0.9% (inactive),-0.5,5% (inactive),-6.5% (inactive),-14.5% (inactive),-2.1% (inactive),8.5% (inactive),13.9% (inactive),-0.6% (inactive)
CC(C)(C)NC[C@H](O)c1ccc(O)cc1Cl,0.3% (inactive),-0.2,7.2% (inactive),13.2% (inactive),-4.4% (inactive),5.5% (inactive),35.7% (inactive),37.1% (inactive),8.8% (inactive)
CCN1CCCC1CNC(=O)C(O)(c1ccccc1)c1ccccc1 (stereo unspecified),1.8% (inactive),1.9,8.1% (inactive),-4.1% (inactive),-2.9% (inactive),-0.1% (inactive),10.9% (inactive),24.2% (inactive),-4.5% (active)
Oc1ccc2[nH]cc(CCCCN3CC=C(c4ccccc4)CC3)c2c1,12.1% (inactive),4,1.8% (inactive),81.3% (active),76.6% (active),5.1% (inactive),85% (active),102% (active),81.4% (active)
